Measured values taken from PubChem BioAssay (NCI).
About 83,000 compounds went through this panel and 20% of them were active in at least one assay; those are over-represented in the sample as a whole.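 Assay: single dose, 48 h. Readout: percent growth (0 = no net growth; negative = cell death). Active: <10.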 A number with no mark means an inactive call. The source made the active and inactive calls.

Key:
Experiment in all cases: NCI-60 one-dose screen, 48 h (100 = growth as untreated, 0 = no growth, -100 = all killed)
DU-145 prostate = details: 10 µM unless noted
K-562 leukemia = details: 10 µM unless noted
MALME-3M melanoma = details: 10 µM unless noted
MDA-MB-231 breast = details: 10 µM unless noted
RXF 393 renal = details: 10 µM unless noted
SF-268 CNS = details: 10 µM unless noted
SF-295 CNS = details: 10 µM unless noted
SF-539 CNS = details: 10 µM unless noted
UACC-257 melanoma = details: 10 µM
M14 melanoma = details: 10 µM unless noted
HCT-15 colon = details: 10 µM unless noted
HT29 colon = details: 10 µM unless noted
SNB-75 CNS = details: 10 µM unless noted
SNB-19 CNS = details: 10 µM unless noted
U251 CNS = details: 10 µM unless noted
PC-3 prostate = details: 10 µM unless noted
SK-MEL-5 melanoma = details: 10 µM unless noted
UACC-62 melanoma = details: 10 µM unless noted
LOX IMVI melanoma = details: 10 µM unless noted
SK-MEL-28 melanoma = details: 10 µM unless noted

| Compound | growth (DU-145 prostate) | growth (K-562 leukemia) | growth (MALME-3M melanoma) | growth (MDA-MB-231 breast) | growth (RXF 393 renal) | growth (SF-268 CNS) | growth (SF-295 CNS) | growth (SF-539 CNS) | growth (UACC-257 melanoma) | growth (M14 melanoma) | growth (HCT-15 colon) | growth (HT29 colon) | growth (SNB-75 CNS) | growth (SNB-19 CNS) | growth (U251 CNS) | growth (PC-3 prostate) | growth (SK-MEL-5 melanoma) | growth (UACC-62 melanoma) | growth (LOX IMVI melanoma) | growth (SK-MEL-28 melanoma) |
| --- | --- | --- | --- | --- | --- | --- | --- | --- | --- | --- | --- | --- | --- | --- | --- | --- | --- | --- | --- | --- |
| Nc1nc(N)c2c(n1)NC(c1ccc(Cl)cc1)CC(c1ccc(Nc3nc(NCCO)nc(Nc4ccc(Cl)cc4)n3)cc1)=N2 (stereo not given) | 0.35% (active) | -25.2% (active) | 68.9% | 53% | 43.6% | 51.4% | 47.5% | 83.4% | 107% | 34.5% | 1.91% (active) | -21.8% (active) | 77.9% | 17.2% | -35.6% (active) | 44.1% | 48.4% | 91.2% | -90% (active) | 103% |
| CS(=O)(=O)c1ccc2c(c1)c1c(n2Cc2ccc(Cl)cc2)CCCC1 | 86.7% | 32.6% | 74.4% | 66.1% | 73.4% | 86.6% | 67% | 81.1% | 92.1% | 75.6% | 54.9% | 75.5% | 75.4% | 72.3% | 68.1% | 51.9% | 82.4% | 43.2% | 81.5% | 87.2% |
| CNC(=O)c1cc(Oc2ccc3nc(NC(=O)c4ccc(CN5CCN(C)CC5)c(C(F)(F)F)c4)sc3c2)ccn1 | 79.3% | 11.7% | -5.19% (active) | 77.5% | 46.7% | 74.6% | 36% | 25% | 20.4% | 0.73% (active) | 8.89% (active) | 16.1% | 55.1% | 75.9% | 57.1% | 47.3% | 31.4% | 56.3% | -28.2% (active) | -38.1% (active) |
| N/C(=N\OC(=O)CSc1nc2ccccc2s1)c1ccc2ccccc2c1 | 103% | 102% | 105% | 89.5% | 119% | 98.2% | 103% | 95.2% | 105% | 98.6% | 101% | 103% | 86.7% | 99.9% | 96.4% | 93.6% | 101% | 91.4% | 99.8% | 106% |
| O=C1/C(=C/c2ccc([N+](=O)[O-])cc2)SC(=Nc2ccccc2)N1Nc1ccccc1 | 63.5% | 17.8% | 90.3% | 54.7% | 58.9% | 73% | 87.1% | 65.1% | 89.7% | 80.1% | 39.3% | 42.3% | 73.2% | 60.2% | 44.4% | 62.1% | 92% | 55.8% | 19.3% | 83% |
| COc1ccccc1/C=C/C(=O)c1nnn(-c2ccc(C(=O)O)cc2)c1C | 80.4% | 73.7% | 86.8% | 98.7% | 86.6% | 87.5% | 100% | 91.4% | 81.5% | 77.8% | 71.6% | 106% | 89.1% | 87.9% | 86.4% | 93.2% | 95.7% | 79.7% | 66.1% | 97.3% |
| CC1(C)CC[C@]2(C(=O)O)CC[C@]3(C)C(=CCC4[C@@]5(C)C[C@@H](O)[C@@H]6OC(c7ccccc7O)OC[C@@]6(C)C5CC[C@]43C)C2C1 (stereo not given in full) | 44.1% | 40.6% | 83.9% | 82.5% | 76.9% | 56% | 30.2% | 63.7% | 93.7% | 43.3% | 29.8% | 44.1% | 72.6% | 59.2% | 28.6% | 62.9% | 63.4% | 82.4% | 27% | 84.7% |
| COc1cc(/C=C/C(=O)c2ccc(N3CCN(C)CC3)cc2)ccc1F | 88.3% | 7.19% (active) | 103% | 103% | 98.2% | 97.8% | 92.5% | 65.6% | 89.8% | 73.6% | 36.4% | 46.5% | 58% | 66.9% | 76.2% | 61.5% | 95.6% | 88.6% | 17.8% | 98.3% |
| CCCCCCNC(=O)Oc1ccc(/C(=C(\C)c2ccc(OC)cc2)c2ccc(OCCN(C)C)cc2)cc1 | 96.8% | 9.79% (active) | 1.42% (active) | 71.8% | 52.1% | 78.3% | 80.8% | 45.3% | 9.83% (active) | 6.24% (active) | 30.8% | 15.8% | 77.2% | 74.9% | 58.8% | 66.2% | 69.9% | 89.4% | -48.5% (active) | 76.2% |
| COc1ccc(/C=N\NC(=O)c2ccc3nc(-c4ccc(Br)cc4)[nH]c3c2)cc1 | 16.5% | 11.6% | -9.02% (active) | 48.6% | -17.7% (active) | 8.61% (active) | 11% | 16.4% | 38.7% | 24.7% | 48.1% | 17.5% | 46.1% | 19.2% | -51.5% (active) | 20.8% | 24.2% | 34.6% | -26% (active) | 13.8% |
| C/C(=N\NC(=S)Nc1ccc(Br)cc1)c1cc2ccccc2oc1=O | 29.4% | 9.69% (active) | 24% | 23.2% | -24.2% (active) | 14.5% | 32.1% | 20.9% | 10.1% | -28.8% (active) | 10% | 90.3% | 17.5% | 35.2% | 17.8% | 26.7% | -24.7% (active) | -20.5% (active) | 14% | 21.6% |
| O=C1c2c(O)cc(O)cc2O[C@@H](c2ccc(O)cc2)[C@@H]1c1c(O)cc(O)c2c(=O)cc(-c3ccc(O)c(O)c3)oc12 | 106% | 111% | 90.7% | 111% | 112% | 101% | 108% | 95.8% | 108% | 94.8% | 101% | 101% | 82.6% | 112% | 110% | 96.1% | 99.6% | 89.5% | 88.9% | 99.1% |
| COc1ccc(CN2C(=O)/C(=C/c3nc(CO)cs3)SC2=S)cc1 | 96.5% | 52.6% | 93.2% | 79.5% | 95.3% | 98.8% | 106% | 70.1% | 93.6% | 86.4% | 64.2% | 107% | 91.7% | 93.8% | 94% | 86.5% | 97.9% | 73.4% | 42.8% | 107% |
| CSc1ccc(/C(=N/N=C(N)N)c2ccccc2)cc1 | 15.2% | 25.2% | 50.6% | 29.5% | 15.4% | 53.6% | 5.99% (active) | -8.23% (active) | 80.7% | 9.73% (active) | 12.4% | 17% | 6.66% (active) | 29% | 29.2% | 35.4% | 17.7% | 44% | 13% | 65.5% |
| Cn1cc(-c2nnc(N)nc2-c2cn(C)c3ccc(F)cc23)c2cc(F)ccc21 | 95.6% | 101% | 107% | 94.6% | 104% | 78.5% | 113% | 96.4% | 101% | 101% | 91.8% | 63.3% | 64.4% | 91% | 83.2% | 95.2% | 91% | 94.6% | 98.4% | 103% |
